# FXIIa mix inh: factor XIIa (human) inhibition, mixture screen. purified FXIIa, fluorogenic substrate, pooled mixtures. P00748. inhibition, % at 5 µM. hit rate 0.2% among 62,000
# FXIa mix inh: factor XIa (human) inhibition, mixture screen; P03951; purified FXIa, fluorogenic substrate, pooled mixtures; inhibition, % at 5 µM; hit rate 0.19% among 62,000;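 further: each value is inhibition by a whole ten-compound pool holding the compound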
# Ec RNAP inh: Escherichia coli RNA polymerase inhibition. P0A8V2. E. coli RNA polymerase, fluorescence transcription assay. inhibition, %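 (tested at 10 µM)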. hit rate 0.2% among 62,000. AID 559; in the data active means inhibition above about 20%
# Target sequence (P0A8V2 whole entry, looked up): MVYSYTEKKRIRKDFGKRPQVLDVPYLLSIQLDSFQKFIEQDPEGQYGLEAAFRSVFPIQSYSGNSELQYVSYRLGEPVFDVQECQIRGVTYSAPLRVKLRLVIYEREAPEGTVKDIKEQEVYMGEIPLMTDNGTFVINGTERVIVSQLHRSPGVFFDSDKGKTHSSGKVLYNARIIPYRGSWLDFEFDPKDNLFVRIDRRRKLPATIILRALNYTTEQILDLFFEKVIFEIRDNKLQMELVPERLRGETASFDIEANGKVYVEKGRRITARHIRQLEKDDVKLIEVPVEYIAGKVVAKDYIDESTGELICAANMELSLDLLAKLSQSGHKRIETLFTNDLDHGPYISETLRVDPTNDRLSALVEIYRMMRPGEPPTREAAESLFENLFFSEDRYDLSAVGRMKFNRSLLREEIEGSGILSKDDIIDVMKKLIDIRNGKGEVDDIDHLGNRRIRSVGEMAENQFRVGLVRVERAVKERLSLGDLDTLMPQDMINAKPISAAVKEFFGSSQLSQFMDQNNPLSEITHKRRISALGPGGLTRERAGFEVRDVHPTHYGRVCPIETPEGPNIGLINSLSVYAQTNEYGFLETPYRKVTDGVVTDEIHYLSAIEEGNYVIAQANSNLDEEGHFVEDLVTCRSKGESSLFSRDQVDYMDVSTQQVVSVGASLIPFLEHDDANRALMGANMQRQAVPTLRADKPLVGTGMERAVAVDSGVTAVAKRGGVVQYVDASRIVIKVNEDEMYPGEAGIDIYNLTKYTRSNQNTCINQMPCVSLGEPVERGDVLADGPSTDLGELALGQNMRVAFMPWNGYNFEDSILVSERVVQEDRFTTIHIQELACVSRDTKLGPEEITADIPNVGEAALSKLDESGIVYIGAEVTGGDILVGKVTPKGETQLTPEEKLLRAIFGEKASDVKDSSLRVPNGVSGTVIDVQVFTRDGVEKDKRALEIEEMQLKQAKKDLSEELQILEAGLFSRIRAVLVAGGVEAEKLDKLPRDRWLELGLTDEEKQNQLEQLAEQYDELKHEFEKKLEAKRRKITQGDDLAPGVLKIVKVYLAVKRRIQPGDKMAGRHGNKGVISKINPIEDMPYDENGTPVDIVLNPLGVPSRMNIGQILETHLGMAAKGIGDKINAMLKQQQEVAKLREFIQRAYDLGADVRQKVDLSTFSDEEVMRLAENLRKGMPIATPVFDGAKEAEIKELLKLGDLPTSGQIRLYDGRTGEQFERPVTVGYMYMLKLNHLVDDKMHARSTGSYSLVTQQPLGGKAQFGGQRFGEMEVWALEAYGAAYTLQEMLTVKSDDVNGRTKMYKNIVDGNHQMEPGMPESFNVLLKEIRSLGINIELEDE
# Smad3 FoxH1 inh: Smad3 (human) transcription factor binding inhibition | inhibition, % at 25 µM | TR-FRET Smad3/Dy647-FoxH1 peptide binding, europium anti-His | hit rate 0.29% among 88,000 | AID 630 | P84022;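 active means compounds that reduce the energy-transfer binding signal between the protein and its labelled peptide by more than half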
# A number is an active result; i = inactive; nt = no result shown; [ ] = another dose, or the depositor's remark. Only some compounds are listed: those with a hit (about 0.59% of all), similar ones and a draw of the others. Unless noted, no stated cut-off is given here; in the data, active means inhibition above about 20% (passing the limit was not always enough); inactive means the rest.
SMILES,FXIIa mix inh,FXIa mix inh,Ec RNAP inh,Smad3 FoxH1 inh
COc1ccc(-c2nnn(CC(=O)c3ccc4c(c3)OCCO4)n2)cc1OC,i,20.3,i,i
CCOc1ccc(C2C=C(c3ccc(C)cc3)Nc3nnnn32)cc1 (stereo not given),i,i,i,i
O=C(NCc1cn2ccsc2n1)c1cccc(C(F)(F)F)c1,i,i,21.7,i
CCC(=O)n1nc(-c2ccc(OC)cc2)nc1SC,nt,nt,nt,i
COc1ccc(OC)c(S(=O)(=O)Nc2ccc(O)c3ccccc23)c1,i,i,28.3,i
COc1ccccc1C1NC(=O)NC(C)=C1C(C)=O (stereo not given),71.6,i,i,i
c1ccc([C@H](CCN2CCCC2)c2ccccn2)cc1,nt,nt,nt,i
CCOc1ccc(C2C=C(c3ccc(C)cc3)Nc3ncnn32)cc1 (stereo not given),i,23.0,i,i
NC(N)=N/N=C(/c1ccc(Cl)cc1)C1CC1,nt,nt,nt,i
CSC(=[SH+])[N-]N=C(c1ccccn1)c1ccccn1.[Cu][Br],nt,nt,nt,i
O=S(=O)(O)c1cc(N=Nc2cccc3ccccc23)c(O)c2ncccc12,nt,nt,nt,i
COC(=O)c1sc2ncn(-n3c(C)ccc3C)c(=O)c2c1C,nt,nt,nt,59.8
O=S(=O)(c1ccccc1)c1ccccc1/C=N\O,24.6,i,nt,i
COc1ccccc1C1NC(=O)NC(C)=C1C(=O)Nc1cccc(C)c1C (stereo not given),i,i,i,i
Cn1c(=O)c2cc(NC(=O)c3ccccc3Cl)c(=O)oc2n(C)c1=O,i,32.7,i,i
CC1(C)S[C@H]2[C@H](NC(=O)Cc3ccccc3)C(=O)N2[C@@H]1C(=O)O,nt,nt,nt,i
CN(C)Cc1c[nH]c2nc[nH]c(=O)c12,nt,nt,nt,67.6
CCCn1c(SCC(=O)Nc2nc3c(s2)CCCC3)nc2c1c(=O)n(C)c(=O)n2C,i,i,55.3,i
O=C(Nc1ccc2nc(-c3cccs3)[nH]c2c1)c1cccs1,i,i,i,i
CC(NC(=O)c1cc2ccccc2o1)C(=O)O (stereo not given),i,i,44.2,i
O=C(O)[C@H]1Cc2c([nH]c3ccccc23)[C@@H](CCCCO)N1,nt,nt,nt,i
CCO[P@]1(=O)OC[C@@H]2O[C@H](n3cnc4c(N)ncnc43)[C@H](O)[C@H]2O1,nt,nt,nt,i
CC(C)[C@@]12CC[C@]3(CC[C@@H]4[C@](C)(CCC[C@@]4(C)C(=O)O)[C@@H]3C1)[C@@H](CN)C2,nt,nt,nt,i
O=C(O)C/C(=C/c1ccccc1)C(=O)O,nt,nt,nt,i
CC(=O)C(C(C)=O)c1c(Cl)c(O)c(O)c2c(C(=O)c3ccccc3)coc12,i,i,32.3,i
SMILES,FXIIa mix inh,FXIa mix inh,Ec RNAP inh,Smad3 FoxH1 inh
CO[C@@H]1/C=C\O[C@]2(C)Oc3c(C)c(O)c4c(O)c(c(CN5CCN(C)CC5)c(O)c4c3C2=O)NC(=O)C(C)=C/C=C\[C@@H](C)[C@@H](O)[C@H](C)[C@@H](O)[C@H](C)[C@H](OC(C)=O)[C@@H]1C,nt,nt,nt,i
CCC(=O)Nc1nc2ccc(S(C)(=O)=O)cc2s1,nt,nt,nt,i
COc1ccccc1N1C(=O)C2C3C=CC(C3)C2C1=O (stereo not given),20.6,i,i,nt
O=C(CCCNS(=O)(=O)c1cccs1)N1CCN(c2cccc(Cl)c2)CC1,i,i,43.3,i
CCCCCCc1c(O)c2ccccc2[nH]c1=O,i,i,i,i
CC1=CC(=O)CC(C)(C)[C@]1(O)/C=C/C(C)=C/C(=O)O,nt,nt,nt,i
COc1cc(C)nc(N2CCCC(C(=O)Nc3cccc(Cl)c3C)C2)n1 (stereo not given),i,21.2,i,i
NC(N)=Nc1ccc(-c2ccc(N=C(N)N)cc2)cc1,nt,nt,nt,i
COc1ccc(C(=O)N/N=C2\C(=O)c3c(C)cc(C)cc3CC2(C)C)cc1,nt,nt,nt,i
Cc1cn([C@@H]2C[C@H](N=[N+]=[N-])[C@H](CO)O2)c(=O)[nH]c1=O,nt,nt,nt,i
O=C(O)CSC12CC3CC(C1)CC(C(=O)O)(C3)C2,i,23.6,i,i
CC(=O)c1c(C)nc2ccccn12,i,i,i,i
COc1cccc(Oc2ccc(N)cn2)c1,23.2,i,i,i
C[C@@H](N)/C(N)=N\O,nt,nt,nt,i
Cn1c(=S)c2[nH]c(SCCN3C(=O)c4ccccc4C3=O)nc2n(C)c1=O,nt,nt,nt,i
CCCC(=O)Nc1nc2ccc(S(N)(=O)=O)cc2s1,22.4,i,i,i
CC(=O)c1cccc(NC(=O)CN(c2ccccc2)S(C)(=O)=O)c1,i,i,i,58.4
COc1ccc(OC)c(N2C(=O)[C@@H]3C(c4ccccc4Cl)=NO[C@@H]3C2=O)c1,i,i,i,i
COc1nc(Cl)nc(Cl)c1Cl (tested in a mixture with another compound),nt,nt,nt,83.3
Cc1ccc(C)n1-n1cnc2sc3c(c2c1=O)CCC3,i,i,i,i
O=[N+]([O-])c1ccc(S(=O)(=O)Cc2ccccc2)c2nonc12,nt,nt,nt,i
CCOc1cccc(Oc2ccc(C(F)(F)F)cn2)c1,i,i,i,i
Cc1nc2ccccn2c1P(=O)(N1CCCCC1)N1CCCCC1,20.5,i,i,i

# High-throughput results as filed in PubChem.
